# Bioassay records as filed in PubChem.
# NPC1 prom act = activators of NPC1 promoter; Huh7 NPC1 promoter luciferase reporter, 24 h; hit rate 2.4% among 320,000; Potency, µM (titrated, usually from 9.22 µM), without a hit: at the highest dose activation, usual class: activators; note: % of control where 0% means no effect; nearly all actives have a fitted effect of over 60% in size
#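 Stable NPC1-promoter luciferase Huh7 line; cpd (DMSO) 24 h, 37 °C, 5% CO2; Amplite luciferase reagent 10 min RT; luminescence readout. qHTS format.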
# SMN2 splice up = SMN2 splice variant enhancement | hit rate 2.8% among 210,000 | AID 1458 | Potency, µM (titrated, usually from 46.1 µM), inactives show top-dose activity change, positive = activation, usual class: activators | HEK293 SMN2-luciferase splicing reporter, luminescence, 30-36 h; note: % of control where 0% means no effect; nearly all actives have a fitted effect of over 55% in size
#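 HEK293 cells carry an SMN2 minigene-luciferase reporter in which exon 7 inclusion puts luciferase in frame. Cells were seeded at 2000 cells/well, attached for 10-12 hours, then exposed to compounds for 30-36 hours at 37C before ONE-Glo luminescence.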
# FLuc counter = inhibits or activates purified firefly luciferase, miR-21 counter-screen | P08659 | purified FLuc, Km substrates, luminescence inhibition | Potency, µM (series often up to 57.5 µM), for inactives: at the highest dose activity change, negative = inhibition, most hits filed as inhibitors | hit rate 6.9% among 360,000;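 note: plate controls were vehicle for no effect and reference inhibitor for full effect; nearly all actives have a fitted effect of over 55% in size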
# Target sequence (P08659 whole entry, looked up): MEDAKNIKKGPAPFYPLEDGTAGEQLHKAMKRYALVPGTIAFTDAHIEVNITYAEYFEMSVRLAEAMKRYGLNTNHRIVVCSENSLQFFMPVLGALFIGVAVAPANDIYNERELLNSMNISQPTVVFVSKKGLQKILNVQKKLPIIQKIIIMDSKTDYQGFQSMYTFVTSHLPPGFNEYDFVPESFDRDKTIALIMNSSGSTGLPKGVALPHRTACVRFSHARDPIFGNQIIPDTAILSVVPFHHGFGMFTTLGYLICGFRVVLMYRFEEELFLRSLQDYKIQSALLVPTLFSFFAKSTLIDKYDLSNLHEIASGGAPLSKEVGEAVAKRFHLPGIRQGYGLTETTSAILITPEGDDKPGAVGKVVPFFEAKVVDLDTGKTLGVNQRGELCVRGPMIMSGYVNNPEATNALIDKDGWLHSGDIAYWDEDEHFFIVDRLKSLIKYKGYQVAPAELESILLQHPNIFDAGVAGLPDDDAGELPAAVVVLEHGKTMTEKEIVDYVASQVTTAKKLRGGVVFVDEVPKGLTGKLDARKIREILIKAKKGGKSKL
#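 Purified P. pyralis luciferase, 10 nM final, with Km-level 10 uM D-luciferin and 10 uM ATP in 50 mM Tris acetate pH 7.5, 10 mM Mg acetate, 0.01% Tween-20, 0.05% BSA; 6-point qHTS titration about 60 µM downward; luminescence read.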
# p53 reactivator = re-activators of mutant p53 | H1299 p53-A138V BP100-luciferase reporter, luminescence, 24 h | Potency, µM (top dose mostly 92.2 µM), inactives show at the top dose activity change, positive = activation, hits mostly activators | hit rate 0.063% among 320,000; note: % of control where 0% means no effect; nearly all actives have a fitted effect of over 45% in size
#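 p53-null H1299 cells stably carrying temperature-sensitive p53-A138V and a BP100-luciferase reporter were pinned with compounds (4-point, 1:5 series) and held 24 hrs at 37 deg C. Luminescence was read 10 min after detection reagent.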
# ELG1 genotox = genotoxicity induction in ELG1-luciferase HEK293T cells | HEK293T ELG1-luciferase reporter, luminescence, 16 h | Potency, µM (titrated, usually from 46 µM), inactives show top-dose activity change, positive = activation, most hits filed as activators | hit rate 1.3% among 330,000 | AID 504466; note: % of control where 0% means no effect; nearly all actives have a fitted effect of over 60% in size
#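 Cells (2,000/well) expressing the ELG1-luciferase fusion are dosed by pin tool and kept 16 hr at 37 °C, 5% CO2. Signal comes from ONE-Glo luciferase reagent after 30 min at room temperature.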
# Rab9 prom act = Rab9 promoter activation | Huh7 Rab9 promoter-luciferase reporter, luminescence, 24 h | Potency, µM (titrated, usually from 9.22 µM), inactives show at the top dose activation, negative = inhibition, usual class: activators | hit rate 2.8% among 320,000 | AID 485297; note: % of control where 0% means no effect; nearly all actives have a fitted effect of over 60% in size
#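 Rab9 promoter-driven luciferase in stably transfected Huh7 cells; 1500 cells/well rested 2 h, exposed to compound in DMSO for 24 h at 37 °C, 5% CO2. Luminescence read 10 min after adding luciferase reagent at ambient temperature.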
# * marks the source's active call; other numbers are inactive results; ? = inconclusive; nt = no result given; [ ] = another dose, or the depositor's remark. An excerpt weighted towards active compounds, which were near 7.4% of everything screened. Calls come from the whole dose curve; as a rule, active = well fitted curve in the direction sought with a large enough effect; inconclusive = small, poorly fitted or top-dose-only effect, or another doubt; inactive = no such curve, though single readings can be large; an effect the other way counts as inactive or inconclusive. Potency is the fitted concentration of half-maximal effect.
SMILES,NPC1 prom act,SMN2 splice up,FLuc counter,p53 reactivator,ELG1 genotox,Rab9 prom act
Cc1c(C(=O)O)cccc1-c1ccc(/C=N/n2cnnc2)o1,-10%,nt,-4%,10%,7%,-4%
O=S(=O)(NCCc1csc(-c2ccc(F)cc2)n1)c1ccc(Cl)cc1,nt,nt,-13%,nt,nt,nt
CCOC(=O)c1cc(-c2ccc(F)cc2)n(CCC(=O)NC2CCCCC2)c1C,nt,nt,-7%,nt,nt,nt
CC(=O)c1cccc(N=Cc2c(O)c3ccccc3oc2=O)c1,-5%,nt,1.7µM*,nt,2%,-1%
COc1ccc(CCN(C)C(=O)c2ccc(C)c(S(=O)(=O)N3CCCCC3)c2)cc1OC,0%,nt,0%,-6%,-1%,-4%
Cc1[nH]c2ccccc2c(=O)c1C(=O)/C=C/c1ccccc1,-39%,nt,-12%,-12%,-13%,-41%
O=C(CSc1nc(-c2ccccc2)cn1-c1ccccc1)Nc1ccccc1,nt,nt,-11%,nt,nt,nt
Cc1cccc2sc(NC(=O)c3ccc(OCC4CCCO4)cc3)nc12 (stereo not given),27%,3%,11µM*,1%,6%,-3%
CC1(C)C(O)C=C[C@@]2(C)C1CC(=O)O[C@@]1(C)C3=CC(=O)OC(c4ccoc4)[C@]3(C)CCC21 (stereo not given in full),nt,-41%,nt,nt,nt,nt
Cc1ccc2c(CC(=O)Nc3nnc(C(C)C)s3)coc2c1C,nt,-13%,0%,nt,nt,nt
CCOC(=O)CNC(=O)CSc1ncnc2c1nnn2-c1ccc(F)cc1,0%,-12%,?,4%,7%,-1%
O=C(O)c1ccc(/C=C/c2nc3sc4c(c3c(=O)[nH]2)CCC4)cc1,5%,-13%,19µM*,3%,3%,13%
S=C(Nc1ccc(Cl)cc1)N1CCN(Cc2ccccc2)CC1,-3%,-10%,19µM*,0%,-3%,2%
O=C(O)CCC(=O)N1CCCC1C(=O)O (stereo not given),2%[46.1 µM],-12%,nt,nt,nt,-4%[46.1 µM]
Cc1cc(C)cc(N(CC(=O)Nc2ccc(-c3nc4ccc(C)cc4s3)cc2)S(C)(=O)=O)c1,?,3%[1.84 µM],5.4µM*,?,?,?
O=C(NCc1ccc(Cl)cc1)c1cc(-c2cccs2)on1,1%,14%,-1%,?,-2%,-1%
COc1ccc(-c2c3c(=O)n(C)c(=O)n(C)c3c3n2-c2ccccc2NC3c2ccc(O)cc2O)cc1 (stereo not given),nt,nt,-7%,nt,nt,nt
Cc1cccc(NC(=O)CN(CC2CCCO2)C(=O)c2oc3ccccc3c2C)c1C (stereo not given),-15%,nt,1%,24%,-8%,1%
Cc1ccc(C(=O)Nc2cccc(C(=O)N/N=C/c3ccc(O)cc3)c2)cc1,1.4µM*,nt,0.67µM*,22%,12%,2µM*
O=C(Nc1ccc(F)cc1)Nc1csc2ccccc12,24%,nt,24µM*,26%,-6%,21%
Cc1cc(-n2c(C)cc(C(=O)COc3ccc4ccc(=O)oc4c3)c2C)no1,-1%,-15%,17µM*,-4%,-2%,7%
COc1ccc(Br)cc1CNC(=O)C1COc2ccccc2C1 (stereo not given),nt,nt,-13%,nt,nt,nt
COC(=O)C1=C(C(=O)OC)[C@@H]2N(Cc3ccccc3)c3ccccc3[C@@]23C[C@@H](C(=O)OC)N(S(=O)(=O)c2ccc(Br)cc2)C3=N1,nt,-3%[9.22 µM],nt,nt,nt,nt
COC(=O)Cc1c(OC)ccn(CCc2c[nH]c3ccccc23)c1=O,?,11µM*,17µM*,?,?,3.2µM*
O=C(CCn1cnc2ccccc21)N/N=C/c1ccccc1O,1%,-53%,8.5µM*,?,?,-35%
COc1ccc(OCc2cccc(C(=O)NN)c2)cc1,0.089µM*,3.2µM*,6µM*,?,?,0.089µM*
Cc1c(C)c2c(c(C)c1O)CCC(C)(CCCC(C)CCCC(C)CCCC(C)C)O2 (stereo not given),nt,-8%,nt,nt,nt,nt
Cc1ccc(NC(=S)NC(=O)C2CCCC2)cc1C,3.2µM*,nt,11µM*,?,?,2.5µM*
COc1cc(OC)cc(C(=O)Nc2nc3ccccc3[nH]2)c1,21%,?,11µM*,22%,?,?
